Among all 31,000 sequences or so, about 1,400 (4.5%) were called active. Shown is part of a subset that was picked to be rich in actives. A number with no mark means an inactive call.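 How the source made its calls: active means median seed-adjusted z-score above 1 or below -1; inactive means the rest.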

The nature of this experiment: Novel Modifiers of Survival Motor Neuron (SMN) Protein: Gene Identification via Genome-wide siRNA Screen.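 Further: luminescence tracks full-length SMN protein made from the SMN2 reporter.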 Conditions: HEK293T SMN2-luciferase reporter, siRNA knockdown, 72 h; actives lie on both sides. A digest of the protocol: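 Genome-wide siRNA screen (10418 genes, 3 siRNAs each, 1 pmol per well) by reverse transfection in HEK293T cells stably carrying an SMN2-luciferase reporter; luminescence after 72 hours, normalized to negative-control siRNA, log10-transformed, MAD-scored.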
(In general: In a reporter assay the amount or activity of a reporter protein is the signal.)
For UAACAAAUCCUAUUAGAUUTT against CTBP2, the median seed-adjusted z-score is -0.241. Under CCAUUAAGAAUGCUAAUAUTT against ABCB10 stands -0.1; under GCCUGUGAAUGUCCGAGAATT against AARSD1, -0.156. Under GAGACUUUCUACAAUACUATT against EIF4A2 stands 0; under GCACAGACCUGGUGUGGAATT against NECAB2, -0.286; under UUACCAUCGUGAAGAGAAATT against CLEC5A, -1.07 (active). Under GGCUUUUAAGACUAAGGAATT against TRIM69 stands 0.214; under GCAUAACUGUAACAGAGAATT against RPP30, -0.656. Turning to GCUGUUGACUCACAAUGAUTT against GCLM, the median seed-adjusted z-score was 0.0509.

GAGGAUUACUAAUUGAUCUTT against CHM: the median seed-adjusted z-score was 0.743. CAACCAUGUUCAGUAUAGATT against SPINK9: the median seed-adjusted z-score is 0.392. The same measure for ACUUAAUGCCUGCCUAUUATT against CYP21A2: -0.26.

Take GGGAGACGGUAGAAUCAGATT against ATP13A4: the median seed-adjusted z-score is -1.09 (active). The same measure for GAAGGGCUCUUUCACAGCUTT against ADAMTS13: -0.276; for CAGUGGAUGUUAUUCCUCATT against RNF128: -0.377. The same measure for CGUGGAUUCUUACGGAAGATT against CIT: -0.0585.

AAACACCGCUGUUCCGUAATT against MED8: the median seed-adjusted z-score was -1.61 (active). Under CAGCCUUCAUGAGAUGUUATT against AMPD3 stands -0.0865.

CCGGUAUUAGAAUCAAAGATT against POLS: the median seed-adjusted z-score is -0.334. The same measure for GGGCUACAAACUGAACAAATT against LOC81691: -0.285; for CGAGCUGACUUCAACAGGATT against STC1: -1.36 (active). Under ACAGUUCUCUAUGACCUCATT against PLA2G4E stands 0.266. Under CCACAAGAGUUCGAACUCATT against ZFX stands -0.581; under CCAUCUAUUCAGAGACGUATT against MUTYH, 0.024.

For the sequence CAUUCACGGAGAUAAGAAATT against ALDH1L1, the median seed-adjusted z-score was 0.0289. The same measure for CCACUAGCUGAUUACUAUATT against MED6: -2.15 (active).

On to GCGUGUCAGCUGUUCAUUATT against OSBPL5, for which the median seed-adjusted z-score is 0.638. As for CCGGCUACCUGAUCGUGUATT against PITPNM1, the median seed-adjusted z-score was -0.203. Under GGCUCUCGUAUGUAACGUATT against USP24 stands 0.101. The same measure for CAUGGUCCAUUAUUCGUGATT against ATP6V1A: -0.0106. Under CUGGAUAAGUGUUUCGAAATT against AP3S2 stands 0.521; under CGAACAAAACGGGCCUGGATT against FOXA2, 0.883; under GAAUAACCGUUGGUUUAAUTT against U2AF1, 2.08 (active). For the sequence UCCCAGUUCUGAUACAUAUTT against SAE1, the median seed-adjusted z-score was 0.831. Consider CGCCUCAACCUGAUCAUCATT against ENPP7, for which the median seed-adjusted z-score was -0.478. Under GAACAAAUCUGCGAGAUCATT against DIRAS2 stands -1.25 (active). Under GUCUCGAUGGAGCAAAGUATT against TCERG1 stands 0.415. For the sequence AGAUCGACCAGAACGUGGATT against APOA4, the median seed-adjusted z-score was 0.195. Under GCCCAUCGUGCUUAAAGAATT against RASA3 stands 0.0056; under GAGUGAUAUGAAACGGAAATT against NVL, 0.701; under CAUCCGUUCCAUACAUGUATT against AEBP2, -0.212.

Regarding GGAUCCUUCUAUACGCAUATT against SLC4A7, the median seed-adjusted z-score was 0. Under CCUACUUCGGAGUCUAUGATT against SLC25A4 stands -0.379; under CGAUAGCACCUUCCUGUUUTT against GALT, 0.484; under GGACUUCAGGGUUUAACAATT against FOLR1, -1.31 (active). Under CCUGUGGUUUGCUAUCUAATT against SLC24A5 stands -0.166; under GGAUAGAGGUUUCCAGUUUTT against CNBP, -1.14 (active); under CCCAGUUUCUAGUCUGCUATT against SHKBP1, 0.345.

In the case of GAUAGGAUGUGACAAUGAATT against ING2, the median seed-adjusted z-score is 0.126.

On to GGCUGACCUGUACCACUUUTT against SH3BP1, for which the median seed-adjusted z-score is -0.225. Under GGACCGGCCUUUUCGAAAATT against SNRNP35 stands 0.172; under UGGUCAACUAGAAUACAUATT against RGPD5, -0.0931; under CGUGCACAGAUAUUACGCATT against FIGNL1, -0.408. In the case of ACAGCGACCUUGCAAAGAATT against ZNF496, the median seed-adjusted z-score was -0.971. The same measure for GGUUCAUGUUUGCAAUCUUTT against POLR2B: -4.81 (active); for CAGCUACGGAAGAACCUGATT against PHF21A: 0.179. Under GAUACGUUCUGCAAUGUUATT against EPYC stands 0.00264. Under AGCUUUUGUUGAGAGUUCATT against YY1 stands 1.94 (active); under GCACUGUGCUUAAGCUGGATT against PKN1, -0.753.

In the case of GAAUGAUGUUGACAUGAGUTT against SSR1, the median seed-adjusted z-score was -0.434. Under GGCCGGAGAUUAUCCUCAATT against MIXL1 stands -0.204; under CAUGUAAACUUGCUGUUUUTT against CKS1B, 0.00314; under ACACCUACAUGAUGACGCATT against EVX2, 0.181. Under GCAAUGCCCUUUUCACCGATT against SERPINA5 stands -1.01 (active); under GCACUCGAGUAAUUAGCAATT against DOCK10, -0.201. Under AGAAGGACGUGUCCAAGGATT against FOXC2 stands -0.792; under GGUACGAAUGAAUACCUUUTT against PTPN4, -0.447. Regarding GAACAUAUGUGAUGACCGUTT against CDH2, the median seed-adjusted z-score is -0.235.

Consider CGCAUCCAAGAGUACCUUUTT against ZNF229, for which the median seed-adjusted z-score is -0.497.

Regarding UCUUCUAAAUACUUCCUAATT against GJC3, the median seed-adjusted z-score was -0.137.

On to GGCUUAACUUUAGUGUUGATT against PRDM2, for which the median seed-adjusted z-score was 1.12 (active). As to GGAGGAACUCGAAUCAUUUTT against EIF4EBP2, the median seed-adjusted z-score is 0.517. As for CCCGGAUUGUUCCUACUGATT against ALG9, the median seed-adjusted z-score is -0.267.

GAGCAAAUCAAAGAACUAATT against TSC22D1: the median seed-adjusted z-score is 0.

As for GAGUGGACUGGGCAAAUCATT against 3-Sep, the median seed-adjusted z-score was 0.0683.

GGACAACAGUCGGUCGAAUTT against ANP32C: the median seed-adjusted z-score is -0.421.

On to GAUCAAUUACGAAAUCUCATT against MED30, for which the median seed-adjusted z-score was -2.06 (active). Under AGGGAGGUGUUUAACGGCATT against HMOX1 stands 0.45; under AGAUGUCCAGACCAAGAUATT against CREBL1, -0.348. For GGAAAACUCGUGUCCAUCATT against FARP1, the median seed-adjusted z-score is -0.487.

GGGACAGGCUGCAAAGAAATT against AARS2: the median seed-adjusted z-score was -0.52.

GCAUCAGCUUCGAUGAGUATT against S100A16: the median seed-adjusted z-score is 0.24. Under GAUUACAACCUGUAUCGAATT against THOC1 stands -3.04 (active); under CAACAACACCUGUUGCUUUTT against RGS17, -0.627. Turning to GGUCUGCACUCAUCACUAUTT against MGAT4A, the median seed-adjusted z-score was 0.134. Under GGCUUUGAGCAUAAGAUCATT against MAP3K10 stands 0.201. Under GUCAGAUACAUGAACCAGATT against JMJD1A stands 0.466; under CCAUCACCUUCAAUCCGCUTT against PEMT, 0.0218. The same measure for GCAAGAAUCCCUAAAGCAUTT against BAG2: -0.87; for CGACAUUGGUGACCCUCUUTT against DDOST: -0.315.

GGAUUACAGUGUCCAAAGATT against ADRA1A: the median seed-adjusted z-score is -1.06 (active). Under GCAGAUCUCGCUACAGGGATT against SFRS2B stands -0.272. As to CAACAGCAAUUACACCGAUTT against TMPRSS13, the median seed-adjusted z-score was 0.0584. As for AGACCAACCCUGGUACUUUTT against SRMS, the median seed-adjusted z-score is -1.58 (active). Under CAACUUGCCUUGUUAACCATT against ZDHHC2 stands 0.133; under GGAUAAUCGACACUCUGGATT against MATN3, 0.0972; under GGCUUAAAGACAUUGAACATT against KLHL1, 0.067. GACAGGACGUGAACAUGCATT against SLC22A18AS: the median seed-adjusted z-score was 0.0382. The same measure for CACUAAAUGUGACUCCUGATT against TTC5: -0.296. The same measure for GGACCGUGUUCUUUACGUATT against NDUFAB1: -0.282. Under CCUUCUGAAAGAACGCAAATT against ABCA8 stands -0.666. As for GGACAUGUUCUACUCUUCATT against LRP5, the median seed-adjusted z-score is -1 (active). Under ACAAGAUGUAUCACCUAUATT against ZNF226 stands 0.437. Take GCAUAACUUGAAUAGUACATT against AKAP11: the median seed-adjusted z-score was -0.0405. As to CGAUGAACAUGUUAGACAUTT against AZIN1, the median seed-adjusted z-score was -1.14 (active). Under GAACCACUAUGAUCAUUGATT against DPYSL2 stands -0.569; under CACGUGCAGAGUGUCGAUATT against EEF1D, 0.421.

Regarding UCACGUAGAGUCAUAUUUATT against HNRPA1P4, the median seed-adjusted z-score was -0.906.

(Values after PubChem BioAssay AID1347426 (Functional Genomics Laboratory (NCATS/FGL), 2020).)
